# Compounds with a hit are over-represented: about 2.4% of the library has one in this group of screens.
# D2 antag – antagonizes the human D2 dopamine receptor; P14416; HEK293 TREx D2 cells, calcium flux, dopamine EC80; inhibition, % at 10 µM; 2% of 340,000 active; AID 485344; in the data active = inhibition above about 30%; inactive = below that, where a call was filed; note: 0% is about no effect
# Target sequence (P14416 whole entry, looked up): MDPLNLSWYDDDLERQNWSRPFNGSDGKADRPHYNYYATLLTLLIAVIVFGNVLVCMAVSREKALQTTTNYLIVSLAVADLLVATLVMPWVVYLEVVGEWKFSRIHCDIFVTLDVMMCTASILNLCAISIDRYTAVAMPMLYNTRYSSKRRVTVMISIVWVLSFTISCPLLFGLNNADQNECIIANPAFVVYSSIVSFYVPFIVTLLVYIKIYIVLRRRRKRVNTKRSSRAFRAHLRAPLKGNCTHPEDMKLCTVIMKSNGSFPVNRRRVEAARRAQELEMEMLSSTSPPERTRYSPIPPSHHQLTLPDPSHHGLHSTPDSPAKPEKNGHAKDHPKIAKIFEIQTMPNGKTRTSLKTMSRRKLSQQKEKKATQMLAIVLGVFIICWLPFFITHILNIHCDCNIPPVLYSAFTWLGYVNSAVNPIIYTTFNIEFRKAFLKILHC
#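 Cells plated overnight at 30 C with tetracycline; no-wash calcium dye, 30–90 min RT; 10 s baseline; compound pinned; 180 s read; EC80 dopamine added; another 180 s read.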
# D2 PAM-1 – positive allosteric modulators of human D2 dopamine receptor; P14416; HEK293 T-REx D2, calcium flux, EC20 dopamine potentiation; 0.34% of 340,000 active; potentiation, % at 10 µM;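 active = potentiation over 3 SD above the plate norm, cut at about 30% in these data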; note: 0% is about no effect
#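 Tetracycline-induced Hek293 Trex D2 cells, force-coupled to calcium, loaded with no-wash calcium dye. Compound added with 180 s kinetic read for agonism, then EC20 dopamine and a further 180 s read for potentiation.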
# D2 PAM-2 – potentiates the human D2 dopamine receptor allosterically | P14416 | DiscoveRx D2 beta-arrestin cells, luminescence, 90 min; 100% = 57 uM dopamine signal | potentiation, % (concentration not given with the values) | 0.23% of 360,000 active; in the data active = potentiation above about 50%; inconclusive = mostly about 30% to 49%
#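 D2 cells co-treated with compound plus 50 nM dopamine (EC20) for 90 min at 37 deg C to detect potentiation. Beta-arrestin recruitment was read as enzyme-fragment luminescence after 1 h at ambient temperature. Full response was set by 57 uM dopamine.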
# D2 ag-1 – human D2 receptor agonism in beta-arrestin assay; DiscoveRx PathHunter D2 beta-arrestin, luminescence, 90 min; 100% = 57 uM dopamine signal; activation, % (no concentration beside the values); AID 624465; 0.084% of 360,000 active; P14416; in the data active = activation above about 40%; inconclusive = between about 15% and that limit
#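 Agonist mode: compounds alone added to overnight-plated D2 PathHunter cells for 90 min at 37 C, with 57 uM final dopamine (EC100) defining full response. Beta-arrestin recruitment detected by chemiluminescent reagent, read after 1 h at ambient temperature.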
# D2 ag-2 – activates the human D2 dopamine receptor; HEK293 T-REx D2 cells, calcium flux agonist mode; 0.53% of 340,000 active; activation, % at 2 µM; P14416;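 active = activation over 3 SD above normal in the single-dose calcium agonist read, cut at about 30% in these data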; note: 0% is about no effect
#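 HEK293 Trex D2 cells, tetracycline-induced, o/n 30 C 5% CO2; no-wash Ca dye, RT 30–90 min; 10-cycle baseline, 23 nl cpd added, kinetic Ca read 180 s; agonist hits = positive Ca response.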
# Numbers without * were called inactive; ? = inconclusive; . = no result given.
SMILES,D2 antag,D2 PAM-1,D2 PAM-2,D2 ag-1,D2 ag-2
CCOc1ccc(/C=N/NC(=O)c2cc3c(OC)cc(OC)c(OC)c3[nH]2)cc1,56*,-20,-2,11,0
O=C(CN1CCCC1)Nc1ccc(Br)cc1,-22,7,-3,-2,1
CCn1c(Cc2ccccc2)nnc1SCC(=O)NC(C)(C)C,8,8,-1,-2,0
COc1ccc(-n2nnnc2SCC(=O)c2ccc3c(c2)OCCO3)cc1,-4,34*,-4,-4,0
N#CN=C(c1ccccc1)c1ccccc1,7,1,-4,0,1
Cc1ccc(CC2C(=O)N(CC(=O)O)C(=O)C2C)cc1 (configuration not stated),31*,-8,-5,-2,0
COc1ccc(C(=O)Nc2cccc(C(=O)OCc3cc(=O)n4nc(C5CC5)sc4n3)c2)cc1,.,17,.,.,0
COc1ccc(OC)c(-c2cc(C(=O)Nc3cc(C)on3)no2)c1,38*,-40,-19,-2,-1
COc1cccc(CNC(=O)CSC2=Nc3ccccc3N=C(c3ccc(F)cc3)C2)c1,.,-5,.,.,.
Oc1ccc(-c2nccc(-c3ccc(Cl)cc3)n2)cc1,2,-1,-5,3,-1
CCCCCCCCC(=O)NCCOc1ccc(OC)cc1,21,-8,-2,-5,0
O=C(Nc1ccccc1N1CCN(c2ccccc2)CC1)C12CC3CC(CC(C3)C1)C2,1,32*,7,1,0
CN(c1ccccc1)S(=O)(=O)c1ccc(Cl)c(C(=O)NC2=NCCS2)c1,-11,31*,8,3,-1
COCCn1cnc2c1c(=O)n(Cc1ccccc1C#N)c(=O)n2Cc1ccccc1,-6,36*,-6,-6,0
COc1cc(OC)c(NC(=O)CN2CCCN(Cc3ccccc3C)S2(=O)=O)cc1Cl,.,2,.,.,1
COc1cc(OC)c(CNC2CCCCCC2)cc1Br,49*,-2,-13,-6,-1
CCc1ccc(-c2nc(CS(=O)CC(=O)NCc3ccco3)c(C)o2)cc1 (configuration not stated),-11,73*,-2,0,0
Cc1nc(/N=C(\N)NC(=O)c2ccccc2)nc2ccccc12,-12,7,-17,0,0
CCN(CC)CC#CCC(O)(c1ccccc1)c1ccc(Br)cc1 (configuration not stated),34*,-20,-20,0,0
O=C1CCCc2c1cc(C(=O)Nc1ccc(Br)cn1)c(=O)n2-c1ccccc1,10,-3,55*,11,4
C=CCn1c(=O)[nH]c2cc(C(=O)N3CC=C(c4ccccc4)CC3)ccc2c1=O,36*,6,11,-2,-1
CCOC(=O)c1c(C)[nH]c(C)c1S(=O)(=O)N1CCCC(C(=O)N2CCN(c3cc(C)ccc3C)CC2)C1 (configuration not stated),.,-3,.,.,1
COC1CCCCC1NS(=O)(=O)c1ccc(Cl)cc1 (configuration not stated),31*,-6,-6,3,-1
COc1ccc(C(=O)NC2CCN(S(=O)(=O)c3ccccc3F)CC2)cc1,33*,9,-5,-5,0
Cc1ccc(Nc2nc(C)nc(N)c2S(=O)(=O)c2ccccc2)cc1,.,-2,.,.,0
SMILES,D2 antag,D2 PAM-1,D2 PAM-2,D2 ag-1,D2 ag-2
N#CC1=C(c2ccccc2)/C(=C/c2ccccc2)OC1=O,35*,9,-13,0,2
COc1ccc(C2=NS(=O)(=O)N(C)C(C(=O)Nc3ccc4c(c3)OCO4)=C2)cc1,64*,-10,-10,-3,1
CCCSc1nc2c(cnn2-c2ccccc2)c(=O)[nH]1,3,41*,-5,-4,-1
COc1ccc2c(CNC3CCCCCC3)c(C(=O)O)n(Cc3ccc(C)cc3)c2c1,.,-7,.,.,0
Cc1cc(N2CC(=O)N(CCc3ccccc3)C(=O)C2)n2ncnc2n1,32*,-7,-3,0,0
CCOC(=O)c1cc(-c2ccccc2)n(CCC(=O)Nc2ccc(C(F)(F)F)cc2)c1C,.,8,.,.,19
CCOC(=O)c1cccc(Nc2cc(C)nc(C)n2)c1,.,-5,.,.,0
CN(c1ccccc1C(=O)Nc1ccc2c(c1)OCO2)S(C)(=O)=O,-11,38*,-4,-2,0
COc1ccc(NC(=O)c2ccc3c(c2)C(=O)N(CC2CCCO2)C3=O)cc1 (configuration not stated),4,4,-3,5,0
Cc1cc(O)c2c(C)c(CC(=O)NCc3ccccc3Cl)c(=O)oc2c1,.,-1,.,.,-1
COc1cc(C(=O)N(Cc2ccc(F)cc2)Cc2ccco2)cc(OC)c1OC,.,7,.,.,-1
O=C(COC(=O)c1cc([N+](=O)[O-])ccc1N1CCOCC1)c1ccc(OC(F)F)cc1OC(F)F,44*,-7,-20,?,2
Sc1nnc(-c2ccc(Cl)cc2)n1Cc1ccccc1,39*,-1,-16,2,0
CC(C)(C)C1CCC(C(=O)Nc2ccc(N3CCOCC3)cc2N2CCOCC2)CC1 (configuration not stated),31*,-14,-5,-4,0
CCOc1ccc(CN2CCC(n3nccc3NC(=O)c3ccccc3OC)CC2)cc1,38*,-26,-39,-5,0
CCCCNc1c2c3c(cccc3n(C)c1=O)C(=O)c1ccccc1-2,11,-12,-6,0,93*
COc1ccccc1C(=O)NC(=S)Nc1cccnc1Cl,1,-6,0,-1,0
Cc1ccc(NCC(=O)N/N=C/c2ccncc2)cc1,49*,4,-2,-1,-2
OC(CN1CCN(c2ccccc2Cl)CC1)c1ccccc1 (configuration not stated),86*,-21,-12,2,7
CCCCOC(=O)C1[C@H]2C(=O)N(Cc3cccs3)C[C@]23C=C[C@H]1O3 (some centres not stated),0,16,1,4,2
NC(=S)N=Nc1c(O)n(Cc2ccc(Br)cc2)c2ccccc12,1,-3,52*,-2,0
Cc1cc(C)cc(NS(=O)(=O)c2ccc(-c3cc(C)no3)cc2)c1,.,.,.,.,0
CCCCNC(=O)NCC(=O)Nc1ccc(F)c(F)c1,40*,-4,-4,0,0
Cc1cc(F)ccc1S(=O)(=O)N1CCCOC1CNC(=O)C(=O)NCCN1CCOCC1 (configuration not stated),5,3,14,3,2
O=C(COC(=O)c1ccc(O)cc1)Nc1ccccc1[N+](=O)[O-],38*,-3,-41,9,2
COC(=O)c1sccc1S(=O)(=O)N(CC(=O)NCc1ccc(F)cc1)c1ccccc1,.,.,.,.,0
